# Measured values reported in PubChem BioAssay (Tox21).
# Inconclusive results are not listed. Entries that show only a call come without a potency. A structure can be active in one record and inactive in another. Activity calls are given as the source filed them. Calls follow the shape of the full dose curve.
# Molecular target: Peroxisome proliferator-activated receptor gamma (Homo sapiens) (UniProt P37231)
# Test: qHTS assay to identify small molecule antagonists of the peroxisome proliferator-activated receptor gamma (PPARg) signaling pathway (AID 743191); also: nearly all actives have a fitted effect of over 30% in size
# Conditions: HEK293H PPARg-UAS-bla, beta-lactamase ratio, antagonist, 17 h; series mostly up to 62.6 µM
# From the text: U.S. Tox21 Program National Center for Advancing Translational Sciences [NCATS] NIH Chemical Genomics Center [NCGC] U.S. Environmental Protection Agency [EPA] National Institutes of Environmental Health Sciences [NIEHS] National Toxicology Program [NTP] U.S. Food and Drug Administration [FDA] Tox21 Assay Overview: The peroxisome proliferator-activated receptors (PPARs) are lipid-activated transcription factors of the nuclear receptor superfamily with three distinct subtypes namely PPAR alpha, PPAR delta (also called PPAR beta) and PPAR gamma (PPARg). All these subtypes heterodimerize with Retinoid X receptor (RXR) and these heterodimers regulate transcription of various genes. PPAR-gamma receptor (glitazone receptor) is involved in the regulation of glucose and lipid metabolism. To identify the compounds that inhibit PPAR-gamma signaling, GeneBLAzer PPAR gamma UAS-bla HEK293H cell line (Invitrogen, Carlsbad, CA, USA) containing a beta-lactamase reporter gene under control of an Upstream Activator Sequence (UAS) was used to screen the Tox21 compound library.
# Tox21 Assay Protocol Summary: PPARg-bla cells were dispensed at 3000 cells/6uL/well in 1536-well black wall/clear bottom plates using a Multidrop Combi (Thermo Fisher Scientific, Waltham, MA) dispenser. After the assay plates were incubated at 37C and 5% CO2 for 5 h, 23 nL of compounds dissolved in DMSO, positive controls or DMSO only was transferred to the assay plate by a Pintool station (Kalypsys, San Diego, CA). The assay plates were incubated at 37C for 17 h. After 1 uL of LiveBLAzerTM B/G FRET substrate was added using a Bioraptr Flying Reagent Dispenser (FRD) workstation (Beckman Coulter, Indianapolis, IN, USA), the plates were incubated at room temperature for 1 h, and fluorescence intensity was measured by an Envision plate reader (PerkinElmer, Shelton, CT).
# Potency is read from the fitted curve at half-maximal effect.
# Peroxisome proliferator-activated receptor gamma (Homo sapiens), sequence (P37231 whole entry, looked up): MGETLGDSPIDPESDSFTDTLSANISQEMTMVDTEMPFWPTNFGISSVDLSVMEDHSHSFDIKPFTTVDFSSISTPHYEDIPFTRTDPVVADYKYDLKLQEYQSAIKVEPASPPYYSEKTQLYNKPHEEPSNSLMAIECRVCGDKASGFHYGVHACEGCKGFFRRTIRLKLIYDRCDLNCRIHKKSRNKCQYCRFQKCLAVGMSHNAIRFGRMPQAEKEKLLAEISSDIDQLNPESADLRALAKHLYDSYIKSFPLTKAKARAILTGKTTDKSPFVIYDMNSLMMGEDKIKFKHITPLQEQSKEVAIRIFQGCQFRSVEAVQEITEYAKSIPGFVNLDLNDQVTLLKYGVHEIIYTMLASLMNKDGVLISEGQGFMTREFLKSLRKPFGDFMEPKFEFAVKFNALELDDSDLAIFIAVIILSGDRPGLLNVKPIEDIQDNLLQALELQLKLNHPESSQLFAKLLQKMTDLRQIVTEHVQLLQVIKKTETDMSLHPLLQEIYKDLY
row,Compound,Potency
1,CCc1cc(C(C)(C)C)c(O)c(C(C)(C)C)c1,inactive
2,Cc1ccc(-c2cc(C(F)(F)F)nn2-c2ccc(S(N)(=O)=O)cc2)cc1,inactive
3,CC(=O)O[C@]1(C(C)=O)CC[C@H]2[C@@H]3C[C@H](C)C4=CC(=O)CC[C@]4(C)[C@H]3CC[C@@]21C,inactive
4,CCC[C@H](N[C@@H](C)C(=O)N1[C@H](C(=O)O)C[C@@H]2CCCC[C@@H]21)C(=O)OCC,inactive
5,CCOc1ccccc1C(N)=O,inactive
6,O=C1NCC2(CCN(CCc3ccccc3)CC2)O1,inactive
7,c1ccc2c(c1)CCCC2C1=NCCN1 (stereo not given),inactive
8,NCCCCCC(=O)O,inactive
9,C1COC(NC(C2CC2)C2CC2)=N1,inactive
10,Nc1cc(S(=O)(=O)O)cc2cc(S(=O)(=O)O)cc(O)c12,inactive
11,CCC(C)(Oc1ccc(C2(c3ccc(OC(C)(CC)C(=O)O)cc3)CCCCC2)cc1)C(=O)O (stereo not given),inactive
12,Nc1nc2ccccc2[nH]1,inactive
13,Cc1ccnc2c1NC(=O)c1cccnc1N2C1CC1,inactive
14,CC1=C(C=O)C(C)(C)CC=C1,inactive
15,CCc1ccc(C(c2ccc(CC)cc2)C(Cl)Cl)cc1,inactive
16,COc1nc(C)nc(Cl)c1NC1=NCCN1,inactive
17,CCC(=O)/C=C/C1C(C)=CCCC1(C)C (stereo not given),inactive
18,Nc1nc(=S)c2[nH]cnc2[nH]1,inactive
19,CCCCCCCCCCCC[N+](C)(C)C,inactive
20,O=C(O)CP(=O)(O)O,inactive

row,Compound,Potency
1,C=C(C)C1CC=C(C)C(OC(C)=O)C1 (stereo not given),inactive
2,CC(C)(C)NCC(O)COc1ccccc1OCC1CCCO1 (stereo not given),inactive
3,CN1C(=O)c2ccc([N+](=O)[O-])cc2C1=O,inactive
4,COC(=O)/C=C/c1ccccc1,inactive
5,CCCNC(C)C(=O)Nc1ccccc1C (stereo not given),inactive
6,O=C(Oc1ccccc1)c1ccccc1O,inactive
7,C=CC(=O)OCCCCCCCC,inactive
8,CC(=O)N[C@@H](CS)C(=O)O,inactive
9,COC(c1ccccc1)(c1ccccc1)[C@H](Oc1nc(C)cc(C)n1)C(=O)O,inactive
10,CCN(CC)C(=O)Nc1ccc(OCC(O)CNC(C)(C)C)c(C(C)=O)c1 (stereo not given),inactive
11,CCCCCCCCCCCCCCCCCl,inactive
12,CC1COc2c(N3CCN(C)CC3)c(F)cc3c(=O)c(C(=O)O)cn1c23 (stereo not given),inactive
13,CN(C)c1ccc2nc3ccc(=[N+](C)C)cc-3sc2c1,43.6 µM (active) and inactive
14,CCCCOCCOC(=O)c1ccccc1C(=O)OCCOCCCC,inactive
15,CNC1(C)C2CCC(C2)C1(C)C (stereo not given),inactive
16,OCC(CO)N[C@H]1C[C@](O)(CO)[C@@H](O)[C@H](O)[C@H]1O,inactive
17,c1cnc2cc3c(cc2n1)C1CNCC3C1,inactive
18,Nc1ccc(O)cc1,inactive
19,O=S(=O)(O)c1ccc2nc(-c3ccccc3)[nH]c2c1,inactive
20,NC(=Nc1ccccc1)Nc1ccccc1,inactive
